Measurements from PubChem BioAssay (NCATS).
Where “and” joins values, the source holds several entries; their conditions need not be identical. Equal values may be shown once. Records with an inconclusive call do not appear. The source holds several records for some structures; these can differ, active in one and inactive in another. Calls of active or inactive are those of the source. Calls come from the whole dose curve; as a rule, active = well fitted curve in the direction sought with a large enough effect; inconclusive = small, poorly fitted or top-dose-only effect, or another doubt; inactive = no such curve, though single readings can be large; an effect the other way counts as inactive or inconclusive.

Experiments:
[1] = Viability qHTS for spleen associated tyrosine kinase inhibitor (SYKi) naive MV4-11 cells (AID 1963823); note: nearly all actives have a fitted effect of over 40% in size
Procedure, shortened: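 Read-out: CellTiter-Glo luminescence. Exposure: 72 hr, 37 C, 5% CO2, 95% humidity. Cells: MV4-11 without SYK inhibitor history, 500/well, qHTS format.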

[2] = Viability qHTS for spleen associated tyrosine kinase inhibitor (SYKi) drug resistant MV4-11 cells (AID 1963824); note: nearly all actives have a fitted effect of over 35% in size
Procedure, shortened: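 SYK-inhibitor-resistant MV4-11 AML cells were seeded at 500 per well onto compound and cultured 72 hours (37 °C, 5% CO2). CellTiter-Glo was then added, and after 10 min at room temperature, luminescence gave viability.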

[3] = Quantitative highthroughput screen to assess conditional lethalithy of NOMO1 cells grown in RPMI1640 with dialyzed fetal bovine serum (RPMI+ds) (AID 1963877); note: nearly all actives have a fitted effect of over 30% in size;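 for Viability: series mostly up to about 46 µM; 100% = DMSO control wells and 0% = empty wells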
Procedure, shortened: (§1)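 Each medium arm—HPLM with 10% dialyzed FBS, or RPMI1640 with 5 mM glucose and 10% untreated or dialyzed FBS—was screened against an 11-point, 3-fold compound titration for 48 h at 37 °C, with CellTiter-Glo luminescence as endpoint.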

[4] = Quantitative highthroughput screen to assess conditional lethalithy of P12 Ichikawa cells grown in Human Plasma-Like Medium with dialyzed fetal bovine serum (HPLM+ds) (AID 1963879); details: Potency: viability; note: nearly all actives have a fitted effect of over 35% in size; for Viability: series mostly up to about 46 µM
Procedure, shortened: as §1

[5] = Quantitative highthroughput screen to assess conditional lethalithy of P12 Ichikawa cells grown in RPMI1640 with untreated serum (RPMI+s) (AID 1963881); details: Potency: viability; note: nearly all actives have a fitted effect of over 35% in size;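 for Viability: series mostly up to about 46 µM; 100% = DMSO wells and 0% = empty wells without cells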
Procedure, shortened: as §1

[6] = Quantitative highthroughput screen to assess conditional lethalithy of SEM cells grown in Human Plasma-Like Medium with dialyzed fetal bovine serum (HPLM+ds) (AID 1963882); note: nearly all actives have a fitted effect of over 35% in size; for Viability: series mostly up to about 46 µM
Procedure, shortened: as §1

[7] = Quantitative highthroughput screen to assess conditional lethalithy of SEM cells grown in RPMI1640 with dialyzed fetal bovine serum (RPMI+ds) (AID 1963884); note: nearly all actives have a fitted effect of over 35% in size;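 for Viability: series mostly up to about 46 µM; 100% = DMSO control wells and 0% = empty wells without cells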
Procedure, shortened: as §1

[8] = Cellular viability qHTS for adrenocortical cancer (ACC) cell line NCI-H295R (AID 1963990); note: nearly all actives have a fitted effect of over 60% in size
Procedure, shortened: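 Compound titrations (up to 46 uM final) are applied to NCI-H295R cultures for 48 h at 37C. Viable cell number is estimated by CellTiter-Glo signal, normalised to DMSO and doxorubicin controls.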

[9] = Quantitative highthroughput screen to assess conditional lethalithy of P12 Ichikawa cells grown in RPMI1640 with dialyzed fetal bovine serum (RPMI+ds) (AID 1963880); details: Potency: P12-Ichikawa viability; note: nearly all actives have a fitted effect of over 35% in size;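 for Viability: 100% = DMSO wells and 0% = empty wells on each plate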
Procedure, shortened: as §1

[10] = Quantitative highthroughput screen to assess conditional lethalithy of SEM cells grown in RPMI1640 with unreated serum (RPMI+s) (AID 1963883); note: nearly all actives have a fitted effect of over 35% in size;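 for Viability: 100% = DMSO wells and 0% = empty wells without cells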
Procedure, shortened: as §1

[11] = Cellular viability qHTS for adrenocortical cancer (ACC) cell line SW-13 (AID 1963989); details: SW-13 ACC cells viability, CellTiter-Glo, 48 h; activity (max response): stronger effect = lower value; note: nearly all actives have a fitted effect of over 65% in size;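 for activity (max response): cells grown in serum-free medium with ITS supplement; % is set by controls: 0 for no effect and ±100 for the full control effect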
Procedure, shortened: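 48 h treatment, SW-13 in ITS/DMEM serum-free; doses up to 46 uM; readout CellTiter-Glo luminescence; curve fit four-parameter logistic.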
Potency is the fitted concentration of half-maximal effect.

Row | SMILES | Potency [1] | Potency [2] | Potency [3] | Potency [4] | Potency [5] | Potency [6] | Potency [7] | Potency [8] | Potency [9] | Potency [10] | Potency [11] | activity (max response) [11]
1 | Cn1cc(-c2[nH]c3cc(NC(=O)[C@H](N)C4CCCCC4)cc4c3c2C=NNC4=O)cn1 | 66.1 nM (active) | 164 nM (active) and 83.3 nM (active) | 5.26 µM (active) | 16.6 µM (active) | 7.43 µM (active) | 2.96 µM (active) | 1.18 µM (active) | inactive |  |  |  | 
2 | CCCCc1oc2ccccc2c1C(=O)c1cc(I)c(OCCN(CC)CC)c(I)c1 | 18.8 µM (active) and 16.6 µM (active) | 23.7 µM (active) and 18.6 µM (active) | 20.9 µM (active) | inactive | inactive | inactive | inactive |  | inactive | inactive | 31.6 µM (active) | 
3 | COc1cc2c(N3CCN(C(=O)Nc4ccc(OC(C)C)cc4)CC3)ncnc2cc1OCCCN1CCCCC1 | 231 nM (active) and 235 nM (active) | 366 nM (active) and 662 nM (active) | 8.33 µM (active) |  |  |  | 0.132 µM (active) | inactive | 8.33 µM (active) | 0.469 µM (active) |  | 
4 | Cc1nn(C)c(COc2ccc(N3CCN(S(=O)(=O)N(C)C)CC3)cc2)c1-c1cccc2c(CCCOc3cccc4ccccc34)c(C(=O)O)n(CCN3CCOCC3)c12 | 7.42 µM (active) and inactive | 6.61 µM (active) and inactive | inactive |  |  |  |  |  |  |  |  | -16.3% (inactive)
5 | COc1cc(NCc2ccc3nc(N)nc(N)c3c2C)cc(OC)c1OC | 1050 nM (active) | 42.2 nM (active) and 1.05 µM (active) | 10.5 µM (active) | 2.35 µM (active) | 18.7 µM (active) |  |  | 14.6 nM (active) and 2.82 µM (active) | 10.5 µM (active) |  | 10.3 nM (active) and 1.12 µM (active) | 
